TLR9-MyD88 inh = blocks human TLR9 binding to MyD88; Q9NR96+Q99836; CHO BLA complementation TLR9-MyD88, CCF4 FRET ratio; inhibition, % at 4.98 µM; hit rate 0.21% among 340,000;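 active means inhibition above the mean over all tested compounds plus 3 SD, cut at about 21% in these data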;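 further: 0% = DMSO only wells and 100% = clavulanate BLA inhibitor control wells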
TLR4-MyD88 BLA = inhibitors of human TLR4-MyD88 binding; HeLa CL3-4 TLR4/MyD88 BLA complementation, FRET ratio; inhibition, % at 8.4 µM; hit rate 0.18% among 200,000; in the data active means inhibition above about 25%;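 further: 0% = vehicle and 100% = reference inhibitor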
NOD2-RIPK2 inh = blocks binding of human NOD2 to RIPK2. inhibition, % at 4.98 µM. CHO BLA complementation NOD2-RIPK2, CCF4 ratio. hit rate 0.38% among 360,000. AID 624267; in the data active means inhibition above about 21%;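 further: 0% = vehicle only and 100% = reference blocker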
Bim-Mcl-1 = disrupts Bim peptide binding to human Mcl-1 | inhibition, % at 10 µM | Bead-based flow cytometry, Bim peptide-Mcl-1 binding | Q07820 | hit rate 0.1% among 190,000; in the data active means inhibition above about 40%;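 further: 0% = no compound tracer wells and 100% = peptide blocker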
Mcl1-Noxa inh = disrupts binding of human Mcl-1 to Noxa peptide | Q07820 | TR-FRET Mcl-1/Noxa peptide binding, 2 h | inhibition, % at 21.7 µM | hit rate 1.5% among 220,000 | AID 1022;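 active means compounds that cut the protein-peptide binding signal by more than 50% relative to plate controls in a single-dose test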;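 further: His-tagged Mcl-1 with rhodamine Noxa BH3 peptide and terbium anti-His antibody; 0% = Mcl-1 plus Noxa peptide wells and 100% = peptide-only wells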
Mcl1-Bid inh = Mcl-1/Bid interaction inhibition. Q07820. TR-FRET Mcl-1/Bid-Dy647 peptide binding, 1536-well. inhibition, % at 21.7 µM. hit rate 0.97% among 220,000;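 active means compounds that cut the binding signal by more than half at the single screening dose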;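 further: His-tagged Mcl-1 with europium anti-His antibody binding Bid BH3 peptide; 0% = Mcl-1 plus peptide wells and 100% = peptide-only wells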
The depositor's hits bear a star; · = not tested or not shown. This is a sample that favours compounds with a hit; in the whole collection about 1.8% have one here.

SMILES	TLR9-MyD88 inh	TLR4-MyD88 BLA	NOD2-RIPK2 inh	Bim-Mcl-1	Mcl1-Noxa inh	Mcl1-Bid inh
CCCCN1CCCCC1(C)C(=O)NCc1ccc2c(c1)OCO2 (stereo not drawn)	·	·	3.8	·	·	·
COc1ccc(CCNc2nc(=S)[nH]c3cc(OC)c(OC)cc23)cc1OC	9.6	-3.1	-7.0	27.0	80.1*	-23.2
O=C(NN1C(=O)C2C(C1=O)C1C=CC2C12CC2)c1ccc(Cl)cc1 (stereo not drawn)	0.4	·	-10.4	·	32.4	99.6*
CC(C)COC(=O)/C(C#N)=C/c1cn(Cc2ccccc2)c2ccccc12	-7.8	-10.9	-14.2	40.0*	-0.5	-17.1
COCCNc1ncnc2c1[nH]c1ccccc12	-4.9	·	1.7	·	-4.2	-12.9
CN(C)Cc1c(-c2ccc(Cl)cc2)nc2ccc(Cl)cn12	2.9	-5.9	-6.1	0.0	7.1	-17.3
O=C(CSc1nc2ccccc2n1CCc1ccccc1)c1ccc(O)c(O)c1	2.4	-0.2	3.2	-3.0	101.9*	52.5*
COc1cc(/C=c2\sc3nc(-c4ccncc4)nn3c2=O)ccc1OC(C)=O	·	8.6	·	-4.0	70.4*	49.9
COC(=O)c1ccccc1NC(=O)c1noc2c1CCC2	-2.5	·	-9.5	-4.0	70.4*	-53.2
Cc1ccc(C)c(C(=O)COC(=O)CCCC(=O)Nc2cc(C(F)(F)F)ccc2Cl)c1	-2.8	-5.9	-7.7	27.0	13.1	94.2*
CC(C)Oc1ccc(C(=O)Nc2ccc3c(c2)n(C)c(=O)n3C)cc1	-2.9	·	-13.1	·	·	·
O=C1N=C(c2ccccc2)S/C1=C\c1cccs1	-9.6	4.9	7.5	-8.0	72.4*	-27.6
O=C(Nc1cccc(Cl)c1)c1cc(N=Nc2ccc([N+](=O)[O-])cc2Cl)ccc1O	11.5	·	-1.6	·	108.8*	100.2*
O=C(N/N=C/C(Cl)=C/c1ccc([N+](=O)[O-])cc1)C(=O)Nc1ccccc1C(=O)O	-3.5	·	-2.9	·	55.7*	-1.5
Cc1ccc2nc(-c3cccc(Br)c3)c(Cc3ccccn3)n2c1	·	·	-1.0	·	·	·
Cc1ccc([N+](=O)[O-])cc1S(=O)(=O)Nc1ccc(-c2ccc(N3CCCC3)nn2)cc1	3.6	·	-7.9	·	·	·
CCCCN(C)C(=O)c1coc(=O)c2ccccc12	3.7	-3.9	9.4	-1.0	-16.3	94.2*
Cn1nc(SCc2ccccc2)c(=O)[nH]c1=O	4.9	·	-3.7	·	·	·
Cc1nc2c(c(=O)n1CCC1=CCCCC1)c1nc3ccccc3nc1n2/N=C/c1ccco1	-1.0	-0.7	-9.1	6.0	94.2*	73.8*
CCOC(=O)C(=CNNc1cccc(Cl)c1)C(=O)OCC	-3.4	·	-12.3	·	52.2*	-29.6
CCCc1cc(SCC(=O)Nc2c(C)n(C)n(-c3ccccc3)c2=O)n2c(nc3ccccc32)c1C#N	·	3.3	·	2.0	-49.8	66.1*
CCOC(=O)N1CCC(N2Cc3cccc(C(=O)Nc4ccc(N(CC)CC)cc4C)c3C2=O)CC1	0.0	·	2.4	·	·	·
Cc1ccc(S(=O)(=O)NCCc2nnc(SCc3cccnc3)n2C)cc1	2.6	·	-9.7	·	·	·
FC(F)(F)c1nc(=S)c2ccccc2[nH]1	-16.9	1.6	-0.8	86.0*	31.7	-47.7
CCNc1sc(C(=O)c2cccs2)c(N)c1-c1nc2ccccc2s1	0.1	16.8	-3.4	4.0	54.8*	-47.4
SMILES	TLR9-MyD88 inh	TLR4-MyD88 BLA	NOD2-RIPK2 inh	Bim-Mcl-1	Mcl1-Noxa inh	Mcl1-Bid inh
O=C(CSc1nnc(COc2cccc3cccnc23)o1)N1CCc2ccccc21	-0.3	-12.0	-12.5	0.0	-5.2	84.0*
CSc1ccc(S(=O)(=O)NCC(=O)OCC(=O)N2CCCCC2C)cc1[N+](=O)[O-] (stereo not drawn)	5.3	·	11.3	·	·	·
Cc1ccc2nc(NC(=O)c3cc(-c4ccco4)nc4ccccc34)sc2c1	-0.4	-12.8	-1.0	0.0	41.5	53.4*
O=C(Nc1ccc(NC(=O)c2ccccc2)c2ccccc12)c1ccccc1	-1.1	·	-3.0	·	·	·
CC(c1ccccc1)N1CC(C(=O)N2CCCC(C(N)=O)C2)CC1=O (stereo not drawn)	-5.1	·	10.2	·	·	·
O=C(O)CCN1C(=O)/C(=C/c2ccc(-c3nc4ccccc4s3)o2)SC1=S	7.7	-6.1	6.5	9.0	104.2*	94.2*
CCCCNC(=O)N1CCCC(C(=O)c2cc(C)c(OC)c(C)c2)C1 (stereo not drawn)	-14.2	·	-6.0	·	·	·
Brc1ccsc1/C=N/Nc1ccccc1	-10.7	·	1.4	·	·	·
OC(CNCCN1CCNCC1)Cc1ccccc1 (stereo not drawn)	-5.6	·	-5.1	·	·	·
O=C1CCN(Cc2ccc(O)cc2)CCN1CCO	-9.3	·	1.7	·	·	·
Cc1ccc(-n2c(O)c(C=Nc3ccccc3-c3n[nH]c(=S)[nH]c3=O)c3ccccc3c2=O)c(C)c1	-0.2	-19.5	7.1	-4.0	62.8*	-66.5
Oc1ccc(Nc2nc(NCC3CCCO3)c3ccccc3n2)cc1 (stereo not drawn)	6.9	9.8	-15.6	0.0	54.6*	-32.1
O=C(CSc1nc2ccsc2c(=O)n1Cc1ccccc1)NCC1CCCO1 (stereo not drawn)	6.3	-8.8	-0.5	-5.0	-0.3	-17.5
CSc1ccccc1NC(=O)c1noc2c1CCC2	-4.1	-11.5	-7.4	-2.0	66.2*	-34.0
Cc1sccc1/C=N/NC(=O)c1cccc2ccccc12	-3.4	-13.6	4.5	-2.0	91.9*	-10.5
O=C(CCN1C(=O)/C(=C/c2ccc3c(c2)OCO3)SC1=S)NNC(=O)c1cccnc1	9.1	-9.6	0.1	-21.0	34.5	52.6*
CC[C@@H]1[C@H]2CCCC(=O)N3CC[C@@H](C[C@@H]1Nc1ccccc1)[C@@H]23	-17.4	·	-1.5	·	·	·
Cc1cc(=O)c(C(=O)Nc2cccc(C(=O)NC3CC3)c2)nn1-c1ccccc1	0.5	·	-14.3	·	·	·
Cc1ccc(OCCCC(=O)Nc2ccccc2C(F)(F)F)cc1	4.1	-5.7	3.7	-4.0	73.6*	-9.7
CO[C@H]1CN(C)C(=O)c2ccc(NC(=O)C3CCC3)cc2OC[C@H](C)N(Cc2ccc(F)cc2)C[C@@H]1C	·	·	-9.5	·	·	·
CC(=O)c1c(C)[nH]c(C(=O)OCC(=O)NC(C)c2ccccc2)c1C (stereo not drawn)	2.3	·	-6.7	·	·	·
O=c1c2cc(N3CCOCC3)ccc2[nH]c(=S)n1Cc1ccco1	2.3	·	1.9	3.0	57.8*	-99.5
CCOc1ccccc1OCC(=O)O	-3.3	0.0	-4.5	-1.0	11.9	9.5
CN(c1ccccc1C(=O)Nc1ccc(CC#N)cc1)S(=O)(=O)c1ccccc1	-3.2	·	-9.8	·	·	·
Cc1ccc([C@H]2C[C@@H](n3cc(COC(=O)c4ccccc4)nn3)[C@H](O)CN2Cc2cccs2)cc1	-5.5	·	-8.2	·	·	·
COc1ccc2c(c1)oc(=O)c1ccccc12	0.6	-11.0	-25.9	4.0	26.9	-11.1
Cc1ccc(-n2c(O)c(C=Nc3ccccc3-c3n[nH]c(=S)[nH]c3=O)c3ccccc3c2=O)cc1C	2.7	6.5	-2.2	-3.0	100.6*	-94.1
